Test results reported in ChEMBL document CHEMBL1961873, “Compounds: GSK PKIS; Assays: Nanosyn kinase panel” (2012).

Assays:
[1] = molecular target: Serine/threonine-protein kinase MARK2 (Homo sapiens) (UniProt Q7KZI7); conditions: at 1 µM
[2] = molecular target: PAS domain-containing serine/threonine-protein kinase (Homo sapiens) (UniProt Q96RG2); conditions: at 0.1 µM
[3] = molecular target: PAS domain-containing serine/threonine-protein kinase (Homo sapiens) (UniProt Q96RG2); conditions: at 1 µM
[4] = molecular target: Phosphorylase b kinase gamma catalytic chain, skeletal muscle/heart isoform (Homo sapiens) (UniProt Q16816); conditions: at 0.1 µM
[5] = molecular target: Phosphorylase b kinase gamma catalytic chain, skeletal muscle/heart isoform (Homo sapiens) (UniProt Q16816); conditions: at 1 µM
[6] = molecular target: T1, Phosphorylase b kinase gamma catalytic chain, liver/testis isoform (Homo sapiens) (UniProt P15735); conditions: at 0.1 µM
T1 sequence (whole entry): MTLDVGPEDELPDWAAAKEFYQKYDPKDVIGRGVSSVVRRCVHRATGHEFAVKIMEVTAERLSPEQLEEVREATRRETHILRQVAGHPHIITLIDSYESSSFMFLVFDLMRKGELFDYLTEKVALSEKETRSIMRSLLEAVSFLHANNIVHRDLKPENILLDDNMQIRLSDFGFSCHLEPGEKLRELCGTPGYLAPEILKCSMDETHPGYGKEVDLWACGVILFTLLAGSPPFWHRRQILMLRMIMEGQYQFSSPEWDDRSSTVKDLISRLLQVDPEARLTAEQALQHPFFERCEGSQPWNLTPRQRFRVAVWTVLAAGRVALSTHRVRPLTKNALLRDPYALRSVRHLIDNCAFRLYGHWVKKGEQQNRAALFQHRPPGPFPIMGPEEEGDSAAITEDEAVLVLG

[7] = molecular target: T1, Phosphorylase b kinase gamma catalytic chain, liver/testis isoform (Homo sapiens); conditions: at 1 µM
[8] = molecular target: Serine/threonine-protein kinase pim-1 (Homo sapiens) (UniProt P11309); conditions: at 0.1 µM
[9] = molecular target: Serine/threonine-protein kinase pim-1 (Homo sapiens) (UniProt P11309); conditions: at 1 µM
[10] = molecular target: Serine/threonine-protein kinase pim-2 (Homo sapiens) (UniProt Q9P1W9); conditions: at 0.1 µM
[11] = molecular target: Serine/threonine-protein kinase pim-2 (Homo sapiens) (UniProt Q9P1W9); conditions: at 1 µM
[12] = molecular target: Serine/threonine-protein kinase pim-3 (Homo sapiens) (UniProt Q86V86); conditions: at 0.1 µM
[13] = molecular target: Serine/threonine-protein kinase pim-3 (Homo sapiens) (UniProt Q86V86); conditions: at 1 µM
[14] = molecular target: T2, MAP kinase-activated protein kinase 5 (Homo sapiens) (UniProt Q8IW41); conditions: at 0.1 µM
T2 sequence (whole entry): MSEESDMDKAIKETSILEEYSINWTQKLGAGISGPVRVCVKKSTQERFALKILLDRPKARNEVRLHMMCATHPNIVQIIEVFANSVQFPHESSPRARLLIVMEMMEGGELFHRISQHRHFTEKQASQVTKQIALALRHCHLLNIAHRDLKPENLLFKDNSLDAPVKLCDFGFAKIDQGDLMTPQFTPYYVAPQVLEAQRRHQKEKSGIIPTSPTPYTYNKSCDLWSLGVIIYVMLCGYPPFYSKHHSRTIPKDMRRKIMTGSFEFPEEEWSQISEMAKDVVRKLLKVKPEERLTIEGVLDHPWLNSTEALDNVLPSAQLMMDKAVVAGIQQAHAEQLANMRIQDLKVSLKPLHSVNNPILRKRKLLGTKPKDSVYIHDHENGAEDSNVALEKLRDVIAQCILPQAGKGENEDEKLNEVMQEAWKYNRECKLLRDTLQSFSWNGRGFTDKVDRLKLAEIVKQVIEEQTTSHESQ

[15] = molecular target: T2, MAP kinase-activated protein kinase 5 (Homo sapiens); conditions: at 1 µM
[16] = molecular target: Serine/threonine-protein kinase SIK1 (Homo sapiens) (UniProt P57059); conditions: at 0.1 µM
[17] = molecular target: Serine/threonine-protein kinase SIK1 (Homo sapiens) (UniProt P57059); conditions: at 1 µM
[18] = molecular target: Serine/threonine-protein kinase SIK2 (Homo sapiens) (UniProt Q9H0K1); conditions: at 0.1 µM
[19] = molecular target: Serine/threonine-protein kinase SIK2 (Homo sapiens) (UniProt Q9H0K1); conditions: at 1 µM
[20] = molecular target: T3, Serine/threonine-protein kinase TBK1 (Homo sapiens) (UniProt Q9UHD2); conditions: at 0.1 µM;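 also: values are the mean TBK1 inhibition, taken from the GSK PKIS screening data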
T3 sequence (whole entry): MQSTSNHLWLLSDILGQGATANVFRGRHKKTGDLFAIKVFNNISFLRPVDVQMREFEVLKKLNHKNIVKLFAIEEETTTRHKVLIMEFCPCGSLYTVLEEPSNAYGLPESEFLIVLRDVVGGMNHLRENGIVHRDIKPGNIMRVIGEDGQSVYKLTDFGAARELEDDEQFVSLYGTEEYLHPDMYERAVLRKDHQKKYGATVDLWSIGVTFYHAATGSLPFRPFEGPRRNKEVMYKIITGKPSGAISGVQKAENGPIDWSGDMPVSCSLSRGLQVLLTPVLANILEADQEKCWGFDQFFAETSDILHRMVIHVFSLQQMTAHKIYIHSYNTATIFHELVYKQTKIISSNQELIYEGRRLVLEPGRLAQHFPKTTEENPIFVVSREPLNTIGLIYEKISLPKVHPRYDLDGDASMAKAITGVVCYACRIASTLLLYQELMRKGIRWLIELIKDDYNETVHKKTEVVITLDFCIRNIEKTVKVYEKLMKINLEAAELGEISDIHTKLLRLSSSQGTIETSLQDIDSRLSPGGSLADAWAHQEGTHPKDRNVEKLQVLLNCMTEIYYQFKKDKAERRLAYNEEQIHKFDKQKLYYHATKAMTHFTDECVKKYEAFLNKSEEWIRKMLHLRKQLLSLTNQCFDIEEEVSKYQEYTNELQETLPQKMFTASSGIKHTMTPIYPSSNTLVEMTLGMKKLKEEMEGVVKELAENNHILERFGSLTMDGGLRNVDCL

Chain of Serine/threonine-protein kinase SIK1 (Homo sapiens) (P57059 whole entry): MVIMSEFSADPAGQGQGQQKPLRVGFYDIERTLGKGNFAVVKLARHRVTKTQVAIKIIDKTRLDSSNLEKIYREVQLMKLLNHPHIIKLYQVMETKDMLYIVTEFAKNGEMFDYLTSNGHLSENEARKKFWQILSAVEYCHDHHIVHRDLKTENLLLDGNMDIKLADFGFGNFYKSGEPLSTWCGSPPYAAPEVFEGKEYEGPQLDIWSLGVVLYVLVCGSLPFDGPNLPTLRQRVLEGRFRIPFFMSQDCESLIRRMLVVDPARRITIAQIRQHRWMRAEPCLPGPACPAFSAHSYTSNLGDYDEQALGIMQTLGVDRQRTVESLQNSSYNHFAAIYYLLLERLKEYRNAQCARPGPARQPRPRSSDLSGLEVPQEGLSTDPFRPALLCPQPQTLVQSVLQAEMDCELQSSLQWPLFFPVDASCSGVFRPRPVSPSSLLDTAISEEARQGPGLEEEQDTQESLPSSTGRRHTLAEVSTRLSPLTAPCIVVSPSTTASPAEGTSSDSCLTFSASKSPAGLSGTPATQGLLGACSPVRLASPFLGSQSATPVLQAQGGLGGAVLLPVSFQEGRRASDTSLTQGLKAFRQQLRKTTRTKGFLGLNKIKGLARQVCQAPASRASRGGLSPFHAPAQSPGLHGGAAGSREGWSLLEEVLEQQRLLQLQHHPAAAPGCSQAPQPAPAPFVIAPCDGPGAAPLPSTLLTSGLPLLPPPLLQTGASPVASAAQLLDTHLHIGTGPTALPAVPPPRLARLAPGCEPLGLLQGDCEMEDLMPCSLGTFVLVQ
Chain of Serine/threonine-protein kinase MARK2 (Homo sapiens) (Q7KZI7 whole entry, the tested form may be a part): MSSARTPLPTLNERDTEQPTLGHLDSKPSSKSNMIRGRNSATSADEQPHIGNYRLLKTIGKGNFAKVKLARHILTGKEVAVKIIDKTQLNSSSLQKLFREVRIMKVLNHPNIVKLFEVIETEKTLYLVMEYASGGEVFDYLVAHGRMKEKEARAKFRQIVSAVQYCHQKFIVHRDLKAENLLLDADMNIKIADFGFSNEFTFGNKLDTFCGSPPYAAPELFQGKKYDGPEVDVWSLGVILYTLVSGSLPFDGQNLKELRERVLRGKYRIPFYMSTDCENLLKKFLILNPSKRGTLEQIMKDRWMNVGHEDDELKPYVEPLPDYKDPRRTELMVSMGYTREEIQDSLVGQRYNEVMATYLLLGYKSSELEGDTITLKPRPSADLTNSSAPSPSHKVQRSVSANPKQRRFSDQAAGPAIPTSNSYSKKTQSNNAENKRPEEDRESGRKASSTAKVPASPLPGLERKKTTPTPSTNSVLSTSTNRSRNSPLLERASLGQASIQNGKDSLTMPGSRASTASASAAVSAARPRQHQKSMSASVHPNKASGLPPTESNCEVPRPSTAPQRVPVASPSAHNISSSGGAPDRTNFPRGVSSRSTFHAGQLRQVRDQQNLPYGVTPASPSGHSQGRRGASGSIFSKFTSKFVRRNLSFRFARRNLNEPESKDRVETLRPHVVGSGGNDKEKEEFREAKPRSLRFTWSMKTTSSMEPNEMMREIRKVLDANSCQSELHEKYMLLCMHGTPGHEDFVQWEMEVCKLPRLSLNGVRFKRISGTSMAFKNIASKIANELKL
Chain of Serine/threonine-protein kinase pim-2 (Homo sapiens) (Q9P1W9 whole entry, looked up): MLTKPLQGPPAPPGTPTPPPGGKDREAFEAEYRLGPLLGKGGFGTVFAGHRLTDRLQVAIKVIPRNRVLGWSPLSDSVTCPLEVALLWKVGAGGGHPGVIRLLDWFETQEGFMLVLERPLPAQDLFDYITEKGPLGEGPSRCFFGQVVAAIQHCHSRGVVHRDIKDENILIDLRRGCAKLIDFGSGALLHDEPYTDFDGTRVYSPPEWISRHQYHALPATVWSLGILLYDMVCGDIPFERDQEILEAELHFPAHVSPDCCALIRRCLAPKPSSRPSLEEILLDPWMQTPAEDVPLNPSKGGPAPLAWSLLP
Chain of Phosphorylase b kinase gamma catalytic chain, skeletal muscle/heart isoform (Homo sapiens) (Q16816 whole entry, looked up, canonical isoform): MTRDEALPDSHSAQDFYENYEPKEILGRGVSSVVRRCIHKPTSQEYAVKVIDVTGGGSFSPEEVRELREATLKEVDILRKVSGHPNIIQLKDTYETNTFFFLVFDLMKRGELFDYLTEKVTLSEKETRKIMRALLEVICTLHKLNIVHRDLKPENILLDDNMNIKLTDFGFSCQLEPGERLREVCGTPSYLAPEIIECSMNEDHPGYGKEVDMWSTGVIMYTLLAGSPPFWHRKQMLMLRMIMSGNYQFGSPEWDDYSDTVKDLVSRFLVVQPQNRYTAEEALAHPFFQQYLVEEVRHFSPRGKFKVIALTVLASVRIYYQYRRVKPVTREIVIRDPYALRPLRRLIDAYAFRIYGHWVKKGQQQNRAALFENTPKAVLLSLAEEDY
Chain of Serine/threonine-protein kinase pim-1 (Homo sapiens) (P11309 whole entry, looked up): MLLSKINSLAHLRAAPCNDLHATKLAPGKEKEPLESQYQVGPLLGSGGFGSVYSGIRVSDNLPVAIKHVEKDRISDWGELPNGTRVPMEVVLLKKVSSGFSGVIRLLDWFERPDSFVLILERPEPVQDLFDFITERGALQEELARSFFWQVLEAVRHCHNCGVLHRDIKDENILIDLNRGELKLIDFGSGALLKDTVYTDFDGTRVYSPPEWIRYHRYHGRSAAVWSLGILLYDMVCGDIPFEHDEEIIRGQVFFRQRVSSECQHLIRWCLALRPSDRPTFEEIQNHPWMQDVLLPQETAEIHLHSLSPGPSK
Chain of PAS domain-containing serine/threonine-protein kinase (Homo sapiens) (Q96RG2 whole entry, the tested form may be a part, canonical isoform): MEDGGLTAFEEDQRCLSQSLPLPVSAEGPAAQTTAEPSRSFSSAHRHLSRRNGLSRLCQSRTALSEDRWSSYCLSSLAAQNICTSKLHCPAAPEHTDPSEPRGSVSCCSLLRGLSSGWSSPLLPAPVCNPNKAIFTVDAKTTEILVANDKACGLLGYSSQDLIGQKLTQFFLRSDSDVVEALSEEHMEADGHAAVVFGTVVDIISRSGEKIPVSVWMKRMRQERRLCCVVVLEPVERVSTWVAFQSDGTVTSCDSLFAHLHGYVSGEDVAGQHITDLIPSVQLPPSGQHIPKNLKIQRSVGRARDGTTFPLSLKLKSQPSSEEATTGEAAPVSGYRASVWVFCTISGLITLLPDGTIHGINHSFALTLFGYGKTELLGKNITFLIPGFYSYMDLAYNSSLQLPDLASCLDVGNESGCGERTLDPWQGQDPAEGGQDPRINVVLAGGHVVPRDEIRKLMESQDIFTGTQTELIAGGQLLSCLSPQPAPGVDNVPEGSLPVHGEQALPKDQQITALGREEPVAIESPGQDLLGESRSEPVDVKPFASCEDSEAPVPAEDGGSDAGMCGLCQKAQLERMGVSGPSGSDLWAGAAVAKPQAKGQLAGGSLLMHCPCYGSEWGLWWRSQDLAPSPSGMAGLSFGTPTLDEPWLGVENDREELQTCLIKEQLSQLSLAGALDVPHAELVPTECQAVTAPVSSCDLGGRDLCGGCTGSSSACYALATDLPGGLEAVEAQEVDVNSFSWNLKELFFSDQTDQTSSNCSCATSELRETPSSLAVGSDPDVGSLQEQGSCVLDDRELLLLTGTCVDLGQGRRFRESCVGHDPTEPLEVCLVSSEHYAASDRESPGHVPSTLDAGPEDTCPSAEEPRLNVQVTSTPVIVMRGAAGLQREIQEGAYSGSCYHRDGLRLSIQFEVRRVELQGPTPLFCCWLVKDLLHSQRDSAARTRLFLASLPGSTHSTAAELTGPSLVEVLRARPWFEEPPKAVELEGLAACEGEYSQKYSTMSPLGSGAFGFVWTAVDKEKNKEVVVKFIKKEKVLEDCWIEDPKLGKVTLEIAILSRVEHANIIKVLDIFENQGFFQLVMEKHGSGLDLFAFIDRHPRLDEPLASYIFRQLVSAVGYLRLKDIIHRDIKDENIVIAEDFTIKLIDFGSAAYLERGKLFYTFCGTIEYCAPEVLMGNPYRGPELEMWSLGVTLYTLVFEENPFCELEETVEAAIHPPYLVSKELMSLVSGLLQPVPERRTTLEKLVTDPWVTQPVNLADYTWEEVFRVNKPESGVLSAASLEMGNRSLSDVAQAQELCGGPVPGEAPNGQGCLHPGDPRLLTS

SMILES | inhibition [1] [%] | inhibition [2] [%] | inhibition [3] [%] | inhibition [4] [%] | inhibition [5] [%] | inhibition [6] [%] | inhibition [7] [%] | inhibition [8] [%] | inhibition [9] [%] | inhibition [10] [%] | inhibition [11] [%] | inhibition [12] [%] | inhibition [13] [%] | inhibition [14] [%] | inhibition [15] [%] | inhibition [16] [%] | inhibition [17] [%] | inhibition [18] [%] | inhibition [19] [%] | inhibition [20] [%]
CN(c1ccc(NC(=O)Nc2ccc(OC(F)(F)F)cc2)cc1)c1ccnc(Nc2cccc(S(N)(=O)=O)c2)n1 | -1.52 | 0.55 | 0.28 | 1.77 | 9.58 | 3.6 | 2.53 | 0.23 | -0.84 | 0.55 | 0.39 | 0.72 | -1.83 | 0.88 | -0.8 | 3.04 | 7.29 | 0.98 | -0.49 | 0.04
CN(C)C(=O)O[C@@H]1CN[C@@H](C#Cc2cc3ncnc(Nc4ccc(OCc5cccc(F)c5)c(Cl)c4)c3s2)C1 | 1.06 | -0.1 | -0.12 | 0.51 | -3.21 | 1.07 | -1.09 | 1.41 | 0.48 | 0.15 | 0.58 | -0.21 | -1.29 | -0.43 | -2.16 | 0.03 | 3.96 | -0.41 | 10.1 | 4.03
O=C1Nc2ccccc2/C1=C/Nc1ccc2[nH]c(=O)[nH]c2c1 | 13.4 | 12.4 | 64.1 | 10.5 | 42.6 | 7.44 | 21.4 | -0.21 | 2.44 | 0.27 | -0.46 | -0.36 | 5.21 | 1.86 | 5 | 3.92 | 14.9 | 9.13 | 17.6 | 8.2
NS(=O)(=O)c1ccc(NC=C2C(=O)Nc3ccc4ncsc4c32)cc1 | 46.2 | 0.44 | -0.6 | 20.3 | 66.4 | 8.94 | 32.1 | 2.48 | 9.5 | 1.26 | 5.46 | 2.4 | 13.1 | 2.33 | 13.9 | 5.99 | 34.1 | 9.07 | 40.7 | 13.4
COc1cccc(-n2ncc3c(N/N=C/c4ccc(C)cc4)ncnc32)c1 | 6.23 | -0.93 | 0.57 | 2.43 | 10 | 5.73 | 5.98 | 1.21 | 3.51 | -0.44 | 0.75 | 2.2 | 8.3 | 1.88 | 2.22 | 7.95 | 12.6 | 8.99 | 14.7 | 2.64
Cc1nc(-c2ccccc2)n2nc(NCCCN3CCOCC3)ncc12 | 0.71 | 0.65 | -0.06 | 0.52 | 4.26 | 3.22 | 3.98 | -0.82 | 0.37 | 0.19 | 0.05 | -0.2 | 1.5 | 0.74 | 0.74 | 3.53 | 5.24 | -0.49 | 4.81 | 1.18
CN1CCN(C(=O)c2ccc(NC(=O)Nc3ccc(N(C)c4ccnc(Nc5ccc(CS(C)(=O)=O)cc5)n4)cc3)cc2)CC1 | 8.38 | -0.3 | 0.27 | -1.64 | 1.5 | 2.03 | 3.05 | 0.58 | -0.28 | -0.2 | -0.35 | 0.13 | 2.14 | 1.17 | 1.29 | 3.16 | 17.6 | -0.55 | 17.4 | 2.62
